# Assay results from PubChem BioAssay.
# Values without a mark were called inactive. How the calls were made is not given here.
# Target: Pantothenate synthetase (Mycobacterium tuberculosis (strain ATCC 25618 / H37Rv)) (UniProt P9WIL5)
# Test: Coupled enzyme confirmation of inhibitors against recombinant Mtb PanC (AID 375);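 further: 0% = full reaction with vehicle and 100% = no enzyme background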
# Details: coupled enzyme assay; at 10 µM, stronger effect = higher value
# Sequence of Pantothenate synthetase (Mycobacterium tuberculosis (strain ATCC 25618 / H37Rv)) (P9WIL5 whole entry, looked up): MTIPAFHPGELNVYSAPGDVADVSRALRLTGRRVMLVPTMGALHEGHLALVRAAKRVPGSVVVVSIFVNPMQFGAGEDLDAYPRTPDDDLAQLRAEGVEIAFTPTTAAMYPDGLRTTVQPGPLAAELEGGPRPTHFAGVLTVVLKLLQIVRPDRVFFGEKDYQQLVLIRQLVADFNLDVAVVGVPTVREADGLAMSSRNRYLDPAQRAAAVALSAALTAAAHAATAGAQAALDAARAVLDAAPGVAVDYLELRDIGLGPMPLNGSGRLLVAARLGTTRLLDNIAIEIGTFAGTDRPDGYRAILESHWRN
row,SMILES,inhibition
1,CCN(CC)S(=O)(=O)c1ccc(NC(=O)c2cccc3c2C(=O)N(CCOC)C3)cc1,4%
2,CCc1nnc(NC(=O)c2ccc(S(=O)(=O)NCC(C)C)cc2)s1,0%
3,Cc1cc(C)c2c(=O)n(CC(=O)NCCCN3CCOCC3)sc2n1,1%
4,COCCn1c(SCC(=O)Nc2sc(C)c(C)c2C#N)nnc1C(C)C,0%
5,CCC(C)NC(=O)C1(C)CCC(=O)N1Cc1ccccc1OC (centres undefined),10%
6,Cc1ccc(CSc2nc3c(c(=O)[nH]2)CCC3)cc1,1%
7,COc1cccc(C(=O)CSc2nnc(COc3cccc4cccnc34)o2)c1,0%
8,Cc1cccn2c(=O)c3cc(C#N)c(=NC(=O)c4cccnc4)n(CC4CCCO4)c3nc12 (centres undefined),0%
9,Nc1nc(Cl)nc2c1ncn2[C@@H]1O[C@H](CO)[C@@H](O)[C@H]1O,3%
10,Cc1ccc2[nH]c3c(N4CCOCC4)ncnc3c2c1,0%
11,C=CCOc1cccc(C2/C(=C(\O)c3ccc(F)cc3)C(=O)C(=O)N2CCN(C)C)c1 (centres undefined),0%
12,COc1ccc(-n2c(SCC(=O)N3CCCCC3C)nnc2-c2cccnc2)cc1 (centres undefined),0%
13,O=c1cc(-c2ccccc2)[nH]c2nc3ccccc3n12,0%
14,CC(=O)c1ccc(-n2nnnc2SCC(=O)N2CCc3ccccc3C2)cc1,0%
15,Cc1ccc(Cn2nnc(C(=O)Nc3cccc(C)c3C)c2N)cc1,5%
16,O=C(Cn1ccc2ccccc2c1=O)NCCC(=O)NC1CCN(Cc2ccccc2)CC1,0%
17,COc1cc(NC(=O)c2nccnc2C(=O)O)cc(OC)c1,5%
18,COc1ccc(-n2c(Cc3cccn3C)nnc2SCC(N)=O)cc1,0%
19,CC(C)(C)NC(=O)COC(=O)c1snc(C(=O)NC2CCCCC2)c1N,3%
20,CN(C)c1ccc(C(=O)OCC(=O)NC2CCCCC2)cc1,0%

row,SMILES,inhibition
1,C=CCC(NCc1ccco1)c1ccc(OC)cc1OC (centres undefined),3%
2,COc1ccc(CNC(=O)C(c2ccco2)N(Cc2cccs2)C(=O)Cc2cccs2)cc1 (centres undefined),0%
3,CN(C(=O)C1CCCO1)c1nnc(-c2ccncc2)s1 (centres undefined),1%
4,Cc1nc2ccc(C(=O)O)cc2c2c1CC(C)S2 (centres undefined),0%
5,O=C(NCCN1CCN(c2ccccc2)CC1)c1ccc(NC(=O)C2CCCO2)cc1 (centres undefined),2%
6,O=C(Nc1ccccc1-c1ccccc1)NC1CCN(CC(=O)N2CCOCC2)CC1,0%
7,CCOC(=O)c1nnn(CC(=O)Nc2cccc(OC)c2)c1C(=O)OCC,9%
8,Cc1cccc(N2CCN(S(=O)(=O)c3ccc4c(c3)CCC(=O)N4)CC2C)c1 (centres undefined),6%
9,COc1ccc(CCNC(=O)C2CC(=O)N(c3ccccc3)C2)cc1OC (centres undefined),0%
10,O=C(NCc1ccccn1)c1cccs1,0%
11,O=C(Nc1cc(C(F)(F)F)ccc1N1CCCC1)c1ccc2c(c1)OCO2,2%
12,CCCN1Cc2cccc(C(=O)NC3CCCC3)c2C1=O,0%
13,Cc1ccc(NC(=O)CSc2nnc(NC(=O)CN3CCOCC3)s2)cc1,5%
14,COc1ccc(NC(=O)CN(c2ccc(C(C)C)cc2)S(=O)(=O)c2c(C)noc2C)cc1OC,0%
15,COc1ccc(C)cc1-n1nnnc1SCC(=O)Nc1cc(C)on1,0%
16,Cc1cc(N=Cc2cc(Br)ccc2O)no1,6%
17,CCSc1nnc(-c2ccc(OC)cc2)o1,0%
18,Cc1cnc(NC(=O)CSc2nc3ccccc3c(=O)[nH]2)s1,3%
19,O=C(CSc1n[nH]c(-c2ccco2)n1)Nc1sc2c(c1C(=O)Nc1ccccc1)CCCC2,0%
